PubChem BioAssay AID2235 (The Scripps Research Institute Molecular Screening Center, 2010)
Hit rate of the full screen: of about 320,000 compounds, about 2,800 (0.88%) were called active. The sample holds actives, similar compounds and a random draw of the others, so the mix is not that of the screen. A number with no mark means an inactive call.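 How the source made its calls: active means inhibition above the mean inhibition of all tested compounds plus 3 SD, computed separately for each screening campaign (cut at about 15% in these data); inactive means the rest.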

target: Serine/threonine-protein phosphatase PP1-alpha catalytic subunit (Homo sapiens) (UniProt P62136); test: PP1-alpha phosphatase inhibitors, primary screen, counter-screen for PP5 inhibitor project, biochemical, fluorescence, OMFP substrate, single point (AID 2235); details: purified PP1alpha, at 6.7 µM, active compounds read high
Sequence (P62136 whole entry, looked up): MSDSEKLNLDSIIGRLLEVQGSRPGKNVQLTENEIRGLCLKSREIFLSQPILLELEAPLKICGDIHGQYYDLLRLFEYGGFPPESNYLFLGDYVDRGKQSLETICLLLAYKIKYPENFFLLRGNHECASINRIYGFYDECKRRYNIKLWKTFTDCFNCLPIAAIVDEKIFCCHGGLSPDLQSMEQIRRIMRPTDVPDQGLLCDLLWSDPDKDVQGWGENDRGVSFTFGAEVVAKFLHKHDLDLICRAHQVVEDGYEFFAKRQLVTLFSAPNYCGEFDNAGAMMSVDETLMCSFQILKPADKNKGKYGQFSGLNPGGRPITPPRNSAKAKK

**Q.** For `CCc1ccc(-c2nn(-c3ccccc3C)cc2C(=O)N2CCN(C3CCS(=O)(=O)C3)CC2)cc1` (configuration not stated), which inhibition is on record?
**A.** -1.65%

**Q.** With `CCCCN(CC)C(=O)c1ccccc1Oc1ccccc1` as the compound, how does the inhibition read?
**A.** -1.38%

**Q.** For `CCCCN(C)CCCNC(=O)c1cc(-c2cccs2)nc2ccccc12`, which inhibition is on record?
**A.** 1.01%

**Q.** Which inhibition does the source give for `O=C(O)c1ccccc1C(=O)NC1=NN(c2ccccc2)CC1` here?
**A.** 2.04%

**Q.** Which inhibition does the source give for `COC(=O)c1c(C)c(C)nc(N)c1C#N` here?
**A.** -0.85%

**Q.** With `COc1ccc(NS(=O)(=O)c2ccc(C)c(C(=O)NCC(c3cccs3)N3CCOCC3)c2)cc1` (configuration not stated) as the compound, how does the inhibition read?
**A.** -0.23%

**Q.** With `COc1ccccc1NC(=O)CSc1nnc(C)n1CC1CCCO1` (configuration not stated) as the compound, how does the inhibition read?
**A.** -1.67%

**Q.** With `CCOc1cc(C2C(C(=O)c3ccco3)=C(O)C(=O)N2Cc2ccccc2)ccc1O` (configuration not stated) as the compound, how does the inhibition read?
**A.** 4.74%

**Q.** How did the inhibition turn out when `Cc1cc(Nc2ccccc2)n(C(=O)c2ccc(N)cc2)n1` was run?
**A.** 22.3% (active)

**Q.** Which inhibition does the source give for `CN1CCN(c2ccc(CNS(=O)(=O)c3cccc(F)c3)cc2)CC1` here?
**A.** -3.01%

**Q.** `CC(Oc1ccc2ccccc2c1)C(=O)NNC(=S)NC(=O)c1ccco1` (configuration not stated) was tested. Which inhibition did it give?
**A.** 0.47%

**Q.** For `Oc1c(C(c2ccccn2)N2CCOCC2)ccc2cccnc12` (configuration not stated), which inhibition is on record?
**A.** 78.5% (active)

**Q.** How did the inhibition turn out when `COc1ccc(C)cc1Nc1n[n+](-c2ccccc2)c(-c2cccc(Cl)c2Cl)s1` was run?
**A.** 15.2% (active)

**Q.** For `Cc1cc(C)nc(-n2nc(C)cc2NC(=O)c2ccc(F)cc2F)n1`, which inhibition is on record?
**A.** -0.61%

**Q.** How did the inhibition turn out when `COc1ccccc1C(=O)NC(=O)COC(=O)C1CC1` was run?
**A.** -1.39%

**Q.** `COc1ccc(NCCc2ccccn2)cc1` was tested. Which inhibition did it give?
**A.** 1.13%

**Q.** With `COc1ccc(S(=O)(=O)N(C)CC(=O)N2CCCC2)cc1Cl` as the compound, how does the inhibition read?
**A.** -3.22%

**Q.** Which inhibition does the source give for `CCNS(=O)(=O)c1ccc(NC(=O)Nc2cccc(C(F)(F)F)c2)cc1` here?
**A.** 34.2% (active)

**Q.** How did the inhibition turn out when `O=C(OCC1OC(Oc2ccc(O)cc2)C(O)C(O)C1O)c1ccccc1` (configuration not stated) was run?
**A.** -5.64%

**Q.** For `CCCOc1ccc(C2c3c(oc4cc(C)c(C)cc4c3=O)C(=O)N2CCCN2CCOCC2)cc1` (configuration not stated), which inhibition is on record?
**A.** 3.82%

**Q.** With `Cc1ccc(C(=O)NNC(=O)c2cccs2)cc1` as the compound, how does the inhibition read?
**A.** 3.43%

**Q.** `CCOC(=O)C1=C(CCc2ccccc2)NC(=O)NC1c1ccc2ccccc2c1` (configuration not stated) was tested. Which inhibition did it give?
**A.** 9.37%

**Q.** For `O=C(C1=C(O)C(=O)N(Cc2ccccc2)C1c1cccnc1)c1ccco1` (configuration not stated), which inhibition is on record?
**A.** 0.59%

**Q.** With `Cc1cc2nc3c(=O)n(Cc4ccccc4)c(=O)[nH]c3nc2cc1N` as the compound, how does the inhibition read?
**A.** 2.81%

**Q.** Which inhibition does the source give for `COC(=O)c1cc(NC(=O)C2C3C=CC(C3)C2C(=O)O)cc(C(=O)OC)c1` (configuration not stated) here?
**A.** 2.03%

**Q.** `COc1ccc(/C=C2\SC(=S)N(CCCC(=O)NC3CCCC3)C2=O)cc1OC` was tested. Which inhibition did it give?
**A.** 3.46%

**Q.** With `COc1cc(C2C(C(=O)c3ccc(C)o3)=C(O)C(=O)N2CCc2ccccc2)ccc1O` (configuration not stated) as the compound, how does the inhibition read?
**A.** 32.7% (active)

**Q.** Which inhibition does the source give for `COC(=O)N1CN(C(=O)OC)CN(C(=O)OC)C1` here?
**A.** -3.93%

**Q.** `Cc1ccc(N2C(=O)C3C4C=CC(CC4)C3C2=O)cc1Br` (configuration not stated) was tested. Which inhibition did it give?
**A.** -2.3%

**Q.** How did the inhibition turn out when `O=C(NCc1ccccn1)c1ccc2nc(-c3ccco3)c(-c3ccco3)nc2c1` was run?
**A.** 31.1% (active)

**Q.** For `COc1ccc(C(=O)c2c3ccc([N+](=O)[O-])cc3[n+]([O-])n2CCCN)cc1`, which inhibition is on record?
**A.** 5.14%

**Q.** For `CC(C(=O)Nc1ccc(S(=O)(=O)N2CCCC2)cc1)N(C)Cc1ccc(F)cc1` (configuration not stated), which inhibition is on record?
**A.** -3.95%

**Q.** Which inhibition does the source give for `Cc1ccc2nc(N3CCN(C(=O)c4ccco4)CC3)sc2c1` here?
**A.** -4.18%

**Q.** `O=[N+]([O-])c1ccccc1/C=N/n1c(COc2ccccc2)n[nH]c1=S` was tested. Which inhibition did it give?
**A.** 19.8% (active)

**Q.** For `CCOc1ccc(C(=O)Nc2ccc(S(=O)(=O)NCC3CCCO3)cc2)cc1OCC` (configuration not stated), which inhibition is on record?
**A.** -1.6%

**Q.** How did the inhibition turn out when `O=C(/C=C/c1ccc(F)cc1)NCCNC(=O)/C=C/c1ccc(F)cc1` was run?
**A.** -0.56%

**Q.** Which inhibition does the source give for `COc1ccc(C(C#N)Nc2ccc(C)cc2)cc1` (configuration not stated) here?
**A.** -2.92%

**Q.** Which inhibition does the source give for `CCn1c(=O)c(C(=O)NCc2ccc3c(c2)OCO3)c(O)c2ccccc21` here?
**A.** -4.95%

**Q.** With `Cc1onc(-c2ccccc2Cl)c1C(=O)N(Cc1ccc(N(C)C)cc1)C(C)C` as the compound, how does the inhibition read?
**A.** 0.01%

**Q.** With `Cc1cc(N2C(=O)C(O)=C(C(=O)c3ccc(C)o3)C2c2ccc(OCc3ccccc3)cc2)no1` (configuration not stated) as the compound, how does the inhibition read?
**A.** 26.8% (active)

**Q.** How did the inhibition turn out when `CCOc1ccc(NC(=O)c2ccc(NC(=O)COC(=O)c3ccc(NC(=O)CC#N)cc3)cc2)cc1` was run?
**A.** 75.8% (active)

**Q.** Which inhibition does the source give for `COc1ccc(C2C(C(C)=O)=C(O)C(=O)N2CCc2c[nH]c3ccccc23)cc1` (configuration not stated) here?
**A.** 18.3% (active)

**Q.** With `O=C(c1cn(-c2ccccc2)nc1-c1cccnc1)N1CCN(S(=O)(=O)c2ccccc2F)CC1` as the compound, how does the inhibition read?
**A.** -1.36%

**Q.** `CCCOc1ccc(C2C(C(=O)c3ccc(C)o3)=C(O)C(=O)N2CCCn2ccnc2)cc1` (configuration not stated) was tested. Which inhibition did it give?
**A.** 33.5% (active)

**Q.** For `CC(=O)[C@@]12O[C@@H]1C[C@H]1[C@@H]3CC[C@H]4C[C@@H](O)CC[C@]4(C)[C@H]3CC[C@@]12C`, which inhibition is on record?
**A.** 0.47%

**Q.** For `COC(=O)C1=NNC2(c3ccc(C)cc3)C(=O)N(c3cccc(C)c3C)C(=O)C12` (configuration not stated), which inhibition is on record?
**A.** 2.4%

**Q.** How did the inhibition turn out when `CNC(=O)C1CCN(S(=O)(=O)c2c(C)noc2/C=C/c2cccc(C)c2)CC1` was run?
**A.** 0.59%
